Drawing on article PMC7862700, “An all-to-all approach to the identification of sequence-specific readers for epigenetic DNA modifications on cytosine”, this text covers binding signal for 1 sequence.

Holding throughout (assay): DAPPL (digital affinity profiling via proximity ligation, sequencing); 10 mM Tris-HCl pH 7.5, 50 mM NaCl, 1 mM DTT, 4% glycerol, room temperature, 30 min; GST-TFs on glutathione beads, 16-mer random dsDNA library, 0.1% formaldehyde crosslink after washing; high values mean tight binding
For one assay, the target named is T1, FEV (Homo sapiens, UniProt Q99581 1-238).
T1 sequence: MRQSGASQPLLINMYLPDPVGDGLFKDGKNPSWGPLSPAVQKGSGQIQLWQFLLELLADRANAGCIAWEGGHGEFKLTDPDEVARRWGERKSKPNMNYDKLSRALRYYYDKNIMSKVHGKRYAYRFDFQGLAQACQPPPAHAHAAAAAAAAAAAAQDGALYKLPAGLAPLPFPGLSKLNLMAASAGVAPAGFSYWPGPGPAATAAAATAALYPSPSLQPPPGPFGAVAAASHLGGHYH
Conditions: protein: recombinant; tags: N-terminal GST; dsDNA, one strand shown. An outline of the steps: (§1)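 Human transcription factors were made in yeast as GST fusions, captured on glutathione beads and barcoded with DNA. With a tag-only sample included, the pool was incubated with 200 nmole of a random double-stranded 16-mer DNA library in Tris/NaCl/DTT/glycerol buffer at room temperature for 30 min, then crosslinked with 0.1% formaldehyde after washing, ligated by proximity, amplified and sequenced. For binding signal, each hexamer's read frequency for a factor is divided by its frequency for the tag-only sample.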

In a further assay the target is ETV5 (Homo sapiens, UniProt P41161 1-510). The conditions noted are these: protein: recombinant; tags: N-terminal GST; dsDNA, one strand shown. A digest of the protocol:
as §1

Another assay deals with HSF1 (Homo sapiens, UniProt Q00613 1-529). Conditions: protein: recombinant; tags: N-terminal GST; chain copies: 3; dsDNA, one strand shown. An outline of the steps: as §1
The target of a further assay is T2, SPIC (Homo sapiens, UniProt Q8N5J4 1-248).
T2 sequence: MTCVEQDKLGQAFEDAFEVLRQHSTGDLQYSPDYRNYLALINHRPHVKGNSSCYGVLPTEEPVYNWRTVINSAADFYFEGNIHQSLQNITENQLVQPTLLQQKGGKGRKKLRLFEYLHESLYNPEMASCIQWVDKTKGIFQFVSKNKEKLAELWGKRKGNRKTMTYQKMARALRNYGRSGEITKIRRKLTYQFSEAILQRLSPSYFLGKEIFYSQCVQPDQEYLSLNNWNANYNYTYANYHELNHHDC
The conditions noted are these: protein: recombinant; tags: N-terminal GST; dsDNA, one strand shown. A digest of the protocol: as §1

The next assay deals with ELF4 (Homo sapiens, UniProt Q99607 1-663). Conditions: protein: recombinant; tags: N-terminal GST; dsDNA, one strand shown. A digest of the protocol: as §1
In another assay the target is T3, ELK4 (Homo sapiens, UniProt P28324-2 1-405).
T3 sequence: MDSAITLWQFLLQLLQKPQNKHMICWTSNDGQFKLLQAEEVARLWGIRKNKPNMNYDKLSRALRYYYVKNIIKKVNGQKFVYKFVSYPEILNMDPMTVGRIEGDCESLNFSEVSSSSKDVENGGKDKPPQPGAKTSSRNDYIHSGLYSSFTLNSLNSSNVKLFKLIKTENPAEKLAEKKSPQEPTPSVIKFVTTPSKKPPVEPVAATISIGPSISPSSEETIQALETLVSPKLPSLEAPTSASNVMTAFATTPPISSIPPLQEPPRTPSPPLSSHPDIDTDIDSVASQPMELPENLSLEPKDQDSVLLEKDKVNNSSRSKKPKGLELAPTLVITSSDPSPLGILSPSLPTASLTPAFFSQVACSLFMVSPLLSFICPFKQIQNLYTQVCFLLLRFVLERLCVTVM
The conditions noted are these: protein: recombinant; tags: N-terminal GST; dsDNA, one strand shown. A digest of the protocol: as §1

The target of the next assay is T4, ETV2 (Homo sapiens, UniProt O00321 1-342).
T4 sequence: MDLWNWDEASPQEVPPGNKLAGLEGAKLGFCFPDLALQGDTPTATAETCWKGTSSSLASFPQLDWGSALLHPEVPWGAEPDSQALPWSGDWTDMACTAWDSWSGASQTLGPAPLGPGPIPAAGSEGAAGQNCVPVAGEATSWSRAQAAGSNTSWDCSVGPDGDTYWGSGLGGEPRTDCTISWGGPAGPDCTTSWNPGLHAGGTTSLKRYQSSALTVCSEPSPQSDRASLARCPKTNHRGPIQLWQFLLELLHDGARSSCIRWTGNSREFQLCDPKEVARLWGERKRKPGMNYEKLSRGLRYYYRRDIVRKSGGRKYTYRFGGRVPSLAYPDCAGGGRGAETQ
Conditions: protein: recombinant; tags: N-terminal GST; dsDNA, one strand shown. A digest of the protocol:
as §1

The target of a further assay is T5, ELF3 (Homo sapiens, UniProt P78545 1-371).
T5 sequence: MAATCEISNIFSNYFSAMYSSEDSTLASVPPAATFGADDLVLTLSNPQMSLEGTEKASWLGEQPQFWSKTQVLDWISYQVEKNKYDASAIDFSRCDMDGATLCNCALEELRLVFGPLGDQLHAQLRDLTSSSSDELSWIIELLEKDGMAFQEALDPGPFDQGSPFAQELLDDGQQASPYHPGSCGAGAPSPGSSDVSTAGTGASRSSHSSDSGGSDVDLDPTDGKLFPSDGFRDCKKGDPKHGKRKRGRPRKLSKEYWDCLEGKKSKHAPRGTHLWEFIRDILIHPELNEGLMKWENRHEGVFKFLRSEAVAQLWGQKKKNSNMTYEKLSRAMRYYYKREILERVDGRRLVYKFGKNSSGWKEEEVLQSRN
The conditions noted are these: protein: recombinant; tags: N-terminal GST; dsDNA, one strand shown. An outline of the steps:
as §1

For a further assay, the target named is CRX (Homo sapiens, UniProt O43186 1-299). The conditions noted are these: protein: recombinant; tags: N-terminal GST; dsDNA, one strand shown. An outline of the steps:
as §1

The next assay addresses ETV1 (Homo sapiens, UniProt P50549 1-477). The conditions noted are these: protein: recombinant; tags: N-terminal GST; dsDNA, one strand shown. A digest of the protocol: as §1
Another assay concerns the target T6, ERF (Homo sapiens, UniProt P50548 1-548).
T6 sequence: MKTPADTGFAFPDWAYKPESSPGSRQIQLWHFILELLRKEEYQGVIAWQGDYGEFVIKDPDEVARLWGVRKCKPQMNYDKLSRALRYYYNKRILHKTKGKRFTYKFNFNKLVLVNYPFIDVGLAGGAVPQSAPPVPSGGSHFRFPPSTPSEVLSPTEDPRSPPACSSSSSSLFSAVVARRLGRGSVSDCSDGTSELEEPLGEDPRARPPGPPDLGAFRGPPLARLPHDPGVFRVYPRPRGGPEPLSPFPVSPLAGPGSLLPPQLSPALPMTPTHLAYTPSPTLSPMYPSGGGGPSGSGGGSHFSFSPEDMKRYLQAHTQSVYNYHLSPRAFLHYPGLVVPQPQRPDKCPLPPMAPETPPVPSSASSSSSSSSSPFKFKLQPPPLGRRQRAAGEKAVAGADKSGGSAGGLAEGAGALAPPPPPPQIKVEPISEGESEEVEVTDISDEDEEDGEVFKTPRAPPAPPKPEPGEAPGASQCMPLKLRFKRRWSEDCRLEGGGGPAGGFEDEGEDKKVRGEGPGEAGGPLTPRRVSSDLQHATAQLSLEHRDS
The conditions noted are these: protein: recombinant; tags: N-terminal GST; dsDNA, one strand shown. An outline of the steps:
as §1

The target in the next assay is T7, ETV3L (Homo sapiens, UniProt Q6ZN32 1-361).
T7 sequence: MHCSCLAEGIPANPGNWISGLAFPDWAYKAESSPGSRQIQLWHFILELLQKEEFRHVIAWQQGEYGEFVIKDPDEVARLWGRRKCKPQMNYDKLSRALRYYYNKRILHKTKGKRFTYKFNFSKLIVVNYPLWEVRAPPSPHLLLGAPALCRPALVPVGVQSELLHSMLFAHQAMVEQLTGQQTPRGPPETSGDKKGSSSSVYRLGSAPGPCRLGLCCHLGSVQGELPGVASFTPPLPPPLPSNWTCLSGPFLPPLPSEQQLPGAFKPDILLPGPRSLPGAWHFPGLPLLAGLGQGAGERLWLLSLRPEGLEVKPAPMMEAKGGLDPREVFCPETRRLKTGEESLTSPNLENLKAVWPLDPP
Conditions: protein: recombinant; tags: N-terminal GST; dsDNA, one strand shown. An outline of the steps:
as §1

For another assay, the target named is T8, ETS2 (Homo sapiens, UniProt P15036 1-469).
T8 sequence: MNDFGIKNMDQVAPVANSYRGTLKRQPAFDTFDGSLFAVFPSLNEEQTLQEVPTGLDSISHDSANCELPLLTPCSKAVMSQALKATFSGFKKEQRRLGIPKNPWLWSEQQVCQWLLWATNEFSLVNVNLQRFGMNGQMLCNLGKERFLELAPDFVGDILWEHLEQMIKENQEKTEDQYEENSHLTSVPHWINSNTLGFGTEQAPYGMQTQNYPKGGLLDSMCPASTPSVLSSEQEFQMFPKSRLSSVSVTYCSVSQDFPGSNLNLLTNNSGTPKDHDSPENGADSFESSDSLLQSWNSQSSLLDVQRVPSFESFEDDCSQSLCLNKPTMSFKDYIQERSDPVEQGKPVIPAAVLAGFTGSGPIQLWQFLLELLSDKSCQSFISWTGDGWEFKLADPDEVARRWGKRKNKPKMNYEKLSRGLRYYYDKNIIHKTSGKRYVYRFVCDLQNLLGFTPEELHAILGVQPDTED
Conditions: protein: recombinant; tags: N-terminal GST; dsDNA, one strand shown. An outline of the steps:
as §1

The next assay has as its target T9, SPDEF (Homo sapiens, UniProt O95238 1-335).
T9 sequence: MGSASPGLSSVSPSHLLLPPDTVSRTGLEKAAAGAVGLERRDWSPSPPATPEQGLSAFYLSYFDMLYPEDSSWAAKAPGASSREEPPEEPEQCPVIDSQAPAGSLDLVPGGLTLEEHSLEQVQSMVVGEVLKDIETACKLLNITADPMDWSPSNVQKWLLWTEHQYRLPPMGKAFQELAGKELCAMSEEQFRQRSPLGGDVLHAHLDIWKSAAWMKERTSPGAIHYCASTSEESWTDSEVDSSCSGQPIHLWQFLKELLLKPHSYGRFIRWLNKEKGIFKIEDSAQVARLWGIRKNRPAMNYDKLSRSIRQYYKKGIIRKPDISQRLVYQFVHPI
Conditions: protein: recombinant; tags: N-terminal GST; dsDNA, one strand shown. A digest of the protocol:
as §1

In another assay the target is T10, ETV7 (Homo sapiens, UniProt Q9Y603 1-341).
T10 sequence: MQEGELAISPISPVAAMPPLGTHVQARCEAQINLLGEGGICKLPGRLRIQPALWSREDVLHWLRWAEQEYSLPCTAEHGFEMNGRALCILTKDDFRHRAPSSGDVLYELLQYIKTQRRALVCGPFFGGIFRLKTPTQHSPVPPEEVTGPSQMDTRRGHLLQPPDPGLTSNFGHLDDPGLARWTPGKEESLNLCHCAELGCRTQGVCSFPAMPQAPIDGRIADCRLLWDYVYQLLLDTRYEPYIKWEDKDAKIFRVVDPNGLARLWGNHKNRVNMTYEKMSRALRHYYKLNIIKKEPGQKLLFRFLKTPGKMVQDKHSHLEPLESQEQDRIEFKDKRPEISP
Conditions: protein: recombinant; tags: N-terminal GST; dsDNA, one strand shown. A digest of the protocol:
as §1

Another assay concerns the target T11, ELF5 (Homo sapiens, UniProt Q9UKW6-2 1-255).
T11 sequence: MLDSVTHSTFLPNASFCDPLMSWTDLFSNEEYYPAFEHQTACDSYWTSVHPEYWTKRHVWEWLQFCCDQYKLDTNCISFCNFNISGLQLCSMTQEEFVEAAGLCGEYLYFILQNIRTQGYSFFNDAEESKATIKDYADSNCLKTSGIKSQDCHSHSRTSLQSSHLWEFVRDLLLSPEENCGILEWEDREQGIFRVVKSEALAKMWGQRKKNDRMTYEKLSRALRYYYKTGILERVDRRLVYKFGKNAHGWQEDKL
The conditions noted are these: protein: recombinant; tags: N-terminal GST; dsDNA, one strand shown. An outline of the steps:
as §1

The target of another assay is T12, ETV3 (Homo sapiens, UniProt P41162-2 1-143).
T12 sequence: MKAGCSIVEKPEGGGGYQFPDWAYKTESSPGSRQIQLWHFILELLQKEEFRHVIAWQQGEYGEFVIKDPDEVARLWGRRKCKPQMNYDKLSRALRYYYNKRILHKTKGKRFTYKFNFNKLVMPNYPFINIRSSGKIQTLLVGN
Conditions: protein: recombinant; tags: N-terminal GST; dsDNA, one strand shown. A digest of the protocol: as §1

A further assay concerns the target ETV6 (Homo sapiens, UniProt P41212 1-452). The conditions noted are these: protein: recombinant; tags: N-terminal GST; dsDNA, one strand shown. A digest of the protocol:
as §1

Sequence of HSF1 (Q00613 whole entry): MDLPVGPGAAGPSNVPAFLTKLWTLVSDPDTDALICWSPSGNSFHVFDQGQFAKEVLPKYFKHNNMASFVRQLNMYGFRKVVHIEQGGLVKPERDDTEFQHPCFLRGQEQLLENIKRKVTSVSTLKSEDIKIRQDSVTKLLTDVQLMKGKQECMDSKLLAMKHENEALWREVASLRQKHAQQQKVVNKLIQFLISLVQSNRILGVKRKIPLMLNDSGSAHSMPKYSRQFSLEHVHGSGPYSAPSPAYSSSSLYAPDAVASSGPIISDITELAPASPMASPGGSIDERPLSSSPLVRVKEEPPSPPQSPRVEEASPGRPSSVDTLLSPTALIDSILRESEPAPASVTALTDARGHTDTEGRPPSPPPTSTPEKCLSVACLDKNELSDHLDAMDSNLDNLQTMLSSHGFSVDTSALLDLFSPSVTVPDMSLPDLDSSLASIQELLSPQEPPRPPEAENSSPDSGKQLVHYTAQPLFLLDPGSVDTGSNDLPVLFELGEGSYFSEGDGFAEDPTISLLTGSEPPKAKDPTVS
Sequence of ETV1 (P50549 whole entry): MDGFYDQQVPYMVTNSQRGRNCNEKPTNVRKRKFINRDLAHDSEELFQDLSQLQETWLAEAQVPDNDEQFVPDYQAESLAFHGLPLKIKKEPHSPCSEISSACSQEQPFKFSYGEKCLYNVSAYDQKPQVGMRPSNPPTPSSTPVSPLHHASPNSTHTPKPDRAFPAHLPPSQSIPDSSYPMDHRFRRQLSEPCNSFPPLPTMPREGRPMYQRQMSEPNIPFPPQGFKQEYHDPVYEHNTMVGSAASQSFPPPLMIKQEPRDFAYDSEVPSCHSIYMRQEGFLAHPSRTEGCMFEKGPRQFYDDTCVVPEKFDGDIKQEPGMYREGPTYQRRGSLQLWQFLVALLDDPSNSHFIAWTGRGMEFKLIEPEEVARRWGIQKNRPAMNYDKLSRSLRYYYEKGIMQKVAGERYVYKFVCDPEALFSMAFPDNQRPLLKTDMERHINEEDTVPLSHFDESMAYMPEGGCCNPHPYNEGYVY
Sequence of ETV5 (P41161 whole entry): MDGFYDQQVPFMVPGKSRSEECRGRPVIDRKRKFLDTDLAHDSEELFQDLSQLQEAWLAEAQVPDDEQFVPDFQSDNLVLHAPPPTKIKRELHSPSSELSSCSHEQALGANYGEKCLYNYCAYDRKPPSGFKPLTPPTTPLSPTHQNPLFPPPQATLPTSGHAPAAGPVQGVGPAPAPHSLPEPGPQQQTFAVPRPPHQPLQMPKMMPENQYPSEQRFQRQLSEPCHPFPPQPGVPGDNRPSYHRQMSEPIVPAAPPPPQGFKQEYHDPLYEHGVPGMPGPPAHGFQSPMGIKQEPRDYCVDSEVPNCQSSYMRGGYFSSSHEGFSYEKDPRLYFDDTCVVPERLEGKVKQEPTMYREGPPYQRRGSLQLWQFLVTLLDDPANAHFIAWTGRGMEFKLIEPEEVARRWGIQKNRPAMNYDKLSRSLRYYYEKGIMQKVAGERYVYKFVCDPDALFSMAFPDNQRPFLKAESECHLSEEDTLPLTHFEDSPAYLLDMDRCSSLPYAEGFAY
Sequence of CRX (O43186 whole entry): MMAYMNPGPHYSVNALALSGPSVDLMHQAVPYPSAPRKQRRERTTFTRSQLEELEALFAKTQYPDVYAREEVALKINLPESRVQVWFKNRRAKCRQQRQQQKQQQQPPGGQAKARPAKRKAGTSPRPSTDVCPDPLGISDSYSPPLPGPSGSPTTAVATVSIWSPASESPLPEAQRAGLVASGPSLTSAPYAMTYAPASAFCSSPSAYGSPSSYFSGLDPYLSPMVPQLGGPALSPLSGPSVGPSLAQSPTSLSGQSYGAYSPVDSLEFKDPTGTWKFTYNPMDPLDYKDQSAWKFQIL
Sequence of ELF4 (Q99607 whole entry): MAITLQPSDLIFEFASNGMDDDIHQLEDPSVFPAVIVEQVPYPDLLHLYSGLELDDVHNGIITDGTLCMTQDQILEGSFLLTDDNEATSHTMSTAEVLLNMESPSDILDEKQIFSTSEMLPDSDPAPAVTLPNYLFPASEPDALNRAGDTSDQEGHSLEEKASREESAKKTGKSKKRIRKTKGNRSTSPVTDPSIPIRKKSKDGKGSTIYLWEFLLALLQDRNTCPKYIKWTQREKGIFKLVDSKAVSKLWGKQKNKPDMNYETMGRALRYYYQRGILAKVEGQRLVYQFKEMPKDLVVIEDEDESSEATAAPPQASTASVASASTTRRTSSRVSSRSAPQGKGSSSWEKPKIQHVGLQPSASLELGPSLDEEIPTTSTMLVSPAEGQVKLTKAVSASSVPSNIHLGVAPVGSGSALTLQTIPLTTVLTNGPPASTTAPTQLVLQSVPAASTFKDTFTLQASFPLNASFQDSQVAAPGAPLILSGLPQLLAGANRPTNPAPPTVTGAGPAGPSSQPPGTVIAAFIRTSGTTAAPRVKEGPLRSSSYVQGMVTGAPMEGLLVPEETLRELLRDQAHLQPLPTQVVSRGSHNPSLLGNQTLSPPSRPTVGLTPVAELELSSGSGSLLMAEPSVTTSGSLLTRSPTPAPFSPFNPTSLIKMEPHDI
Sequence of ETV6 (P41212 whole entry): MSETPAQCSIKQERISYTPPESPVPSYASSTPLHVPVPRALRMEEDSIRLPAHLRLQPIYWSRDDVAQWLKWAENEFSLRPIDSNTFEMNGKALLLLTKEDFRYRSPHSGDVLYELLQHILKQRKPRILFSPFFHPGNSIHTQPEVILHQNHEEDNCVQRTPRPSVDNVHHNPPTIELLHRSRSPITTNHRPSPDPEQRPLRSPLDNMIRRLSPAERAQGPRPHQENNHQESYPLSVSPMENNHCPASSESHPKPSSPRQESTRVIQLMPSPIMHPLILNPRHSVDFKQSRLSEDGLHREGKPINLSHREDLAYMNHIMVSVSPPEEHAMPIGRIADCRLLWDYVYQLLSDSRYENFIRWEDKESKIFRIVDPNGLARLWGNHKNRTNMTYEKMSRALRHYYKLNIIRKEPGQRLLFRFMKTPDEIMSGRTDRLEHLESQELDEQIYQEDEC

TTGACA: the binding signal in the assay with FEV is 1.34 fold enrichment (6-mer frequency, TF over GST control); with ETV5, 1.28 fold enrichment (6-mer frequency, TF over GST control); in the assay with HSF1, 1.19 fold enrichment (6-mer frequency, TF over GST control); with SPIC it was 1.21 fold enrichment (6-mer frequency, TF over GST control); in the assay with ELF4, 1.3 fold enrichment (6-mer frequency, TF over GST control); with ELK4, 1.47 fold enrichment (6-mer frequency, TF over GST control). Moreover, the binding signal is 1.36 fold enrichment (6-mer frequency, TF over GST control) with ETV2; 1.51 fold enrichment (6-mer frequency, TF over GST control) with ELF3; 1.22 fold enrichment (6-mer frequency, TF over GST control) with CRX; 1.33 fold enrichment (6-mer frequency, TF over GST control) with ETV1; 1.46 fold enrichment (6-mer frequency, TF over GST control) in the assay with ERF; 1.37 fold enrichment (6-mer frequency, TF over GST control) in the assay with ETV3L. Further, the binding signal was 1.4 fold enrichment (6-mer frequency, TF over GST control) with ETS2; 1.3 fold enrichment (6-mer frequency, TF over GST control) with SPDEF; 1.44 fold enrichment (6-mer frequency, TF over GST control) with ETV7; 1.29 fold enrichment (6-mer frequency, TF over GST control) with ELF5; 1.26 fold enrichment (6-mer frequency, TF over GST control) with ETV3; 1.32 fold enrichment (6-mer frequency, TF over GST control) in the assay with ETV6.
